Measurements published in PubChem BioAssay AID1671192 (National Center for Advancing Translational Sciences (NCATS), 2021).
Results filed as inconclusive are left out. Unmarked numbers belong to inactive results. Calls come from the whole dose curve; as a rule, active = well fitted curve in the direction sought with a large enough effect; inconclusive = small, poorly fitted or top-dose-only effect, or another doubt; inactive = no such curve, though single readings can be large or run the other way.

Each compound was assayed against Polyunsaturated fatty acid lipoxygenase ALOX15 (Homo sapiens) (UniProt P16050) (assay: Counterscreen qHTS for inhibitors of human arachidonate 12S-lipoxygenase (ALOX12): ALOX15 Assay). Conditions: purified ALOX15 enzyme activity; series mostly up to 110 µM; activity change, negative = inhibition: at the top concentration.
Sequence of Polyunsaturated fatty acid lipoxygenase ALOX15 (Homo sapiens) (P16050 whole entry, looked up): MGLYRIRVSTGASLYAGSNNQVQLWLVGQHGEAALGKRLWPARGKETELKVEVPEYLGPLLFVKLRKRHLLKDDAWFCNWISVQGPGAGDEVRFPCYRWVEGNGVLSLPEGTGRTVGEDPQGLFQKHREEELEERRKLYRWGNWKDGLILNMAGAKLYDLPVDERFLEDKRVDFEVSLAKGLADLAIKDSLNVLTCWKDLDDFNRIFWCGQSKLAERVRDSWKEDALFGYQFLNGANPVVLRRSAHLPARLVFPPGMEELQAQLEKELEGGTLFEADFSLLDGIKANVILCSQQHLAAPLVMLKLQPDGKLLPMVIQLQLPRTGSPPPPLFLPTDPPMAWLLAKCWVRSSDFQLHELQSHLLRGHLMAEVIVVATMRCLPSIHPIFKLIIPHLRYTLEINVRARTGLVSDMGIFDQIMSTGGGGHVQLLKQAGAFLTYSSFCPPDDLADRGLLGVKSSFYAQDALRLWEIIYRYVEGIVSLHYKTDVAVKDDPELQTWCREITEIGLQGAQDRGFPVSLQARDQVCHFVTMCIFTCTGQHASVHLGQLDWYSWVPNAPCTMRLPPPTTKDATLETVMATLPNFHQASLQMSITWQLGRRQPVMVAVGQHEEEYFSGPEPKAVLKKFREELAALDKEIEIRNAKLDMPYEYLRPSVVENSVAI
How it was run: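 Purified human ALOX15 (15hLO-1) at 40 nM in 25 mM HEPES, 0.01% Triton X-100, pH 7.5, preincubated with compound 15 min at RT. Then 50 uM arachidonic acid for 30 min; hydroperoxide detected by Fe-xylenol orange as the 573/405 nm absorbance ratio.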
Note: 0% is about no effect.

Compound | activity change, negative = inhibition
COc1ccc(CC(=O)N2Cc3ccccc3CC23CCCN([S+](C)(=O)[O-])C3)cc1 (stereo not drawn) | 7.85%
O=C1NC2(Cc3ccccc31)CN(C(=O)c1cccc3c1OC(F)(F)O3)C2 | -11.2%
COc1cccc(N2C(=O)NC(=NC3CCCCC3)C23CCN(C(=O)c2ccccc2OC)C3)c1 (stereo not drawn) | -28.5%
O=C1NCc2ccccc2CC12CCN(Cc1ccc(Br)s1)CC2 | -30%
COc1ccc(C(=O)N2CCc3nc(C4CC4)nc(-c4ccc(Cl)cc4)c3C2)cc1 | -10.3%
O=C(c1ccccc1F)N1CCc2nc(C3CC3)nc(-c3ccc(Cl)cc3)c2C1 | -19.9%
O=C(c1ccncc1)N1CCCC(c2nnc3n2CCNC3)C1 (stereo not drawn) | 11.3% [at 146 µM]
O=C(O)c1cccc(-c2cncc(C(=O)O)c2)c1 | -28.7% [at 146 µM]
COc1ccc(C(=O)N2CCOC3(CCN(C(=O)CN)CC3)C2)cc1 | -8.06%
COc1ccc(N2CC3CCC(C2)N3Cc2ccc(-c3cccnc3)cc2)cc1 | -22%
COc1ccc(CNc2ncnc3c2CN(C2CCNC2)C(=O)CN3C)cc1OC (stereo not drawn) | -20.1%
Cc1cc(C(=O)NCc2ccncc2)c2c(C3CCNCC3)noc2n1 | -20.4%
CN(C)CCCC(=O)N1Cc2ccccc2CC2(CCCCN2CC2CCNCC2)C1 (stereo not drawn) | -16.9%
CC(=O)NCCC(=O)N1Cc2ccccc2CC2(CCCN2CC2CCNC2)C1 (stereo not drawn) | -24.8%
COc1ccc(OC)c([S+](=O)([O-])c2nnn3c2nc(NCc2ccc(F)cc2)c2ccccc23)c1 | -17.2%
O=C(c1cc(C2CC2)nc2onc(C3CCCNC3)c12)N1CCCCC1 (stereo not drawn) | -12.1% [at 146 µM]
O=C(N1CCCCC1)N1CCN(c2ccc(Cl)nn2)C(=O)C1 | -15.7% [at 146 µM]
CC(=O)NCCC(=O)N1Cc2ccccc2CC2(CCCN(CC3CCNC3)C2)C1 (stereo not drawn) | 3.5%
COc1cccc([S+](=O)([O-])N2CCn3c(nn(-c4cccc(Cl)c4)c3=O)C2)c1 | -0.101%

Compound | activity change, negative = inhibition
N#Cc1cccnc1-c1cccc(C(=O)O)c1 | -10.8% [at 146 µM]
COCCNC(=O)c1cc(-c2ccc(OC)cc2)nc2onc(C3CCNC3)c12 (stereo not drawn) | -22.4%
CCN1CCCC12Cc1ccccc1CN(C(=O)c1ccccc1)C2 (stereo not drawn) | 0.106%
Cc1ccc(-c2ccccc2CN)cc1Cl | -12% [at 146 µM]
NCC(=O)N1Cc2ccccc2CC12CCCN(C(=O)c1ccccc1)C2 (stereo not drawn) | 3.09%
Cc1cc(C(=O)NCc2cccs2)c2c(C3CCNC3)noc2n1 (stereo not drawn) | -7.35% [at 146 µM]
CN1CC(=O)N(C2CCCNC2)Cc2c(NC3CCCCC3)ncnc21 (stereo not drawn) | -25.8%
CC(=O)N1Cc2ccccc2CC2(CCCCN2Cc2ccccn2)C1 (stereo not drawn) | 12%
COc1ccc(CN2CCCCC23Cc2ccccc2CNC3=O)c(OC)c1 (stereo not drawn) | -15.9%
COC[C@@H]1CCCN1c1ncnc2c1CN(C1CCNC1)C(=O)CN2C (stereo partly drawn) | 0.659%
CNC1CCOc2ccccc21 (stereo not drawn) | -17.1% [at 146 µM]
NCc1ccccc1-c1ccc(O)cc1 | -16.9% [at 146 µM]
O=[S+]([O-])(c1ccc(Br)cc1)c1nnn2c1nc(NCc1ccc(F)cc1)c1ccccc12 | -20.2%
CCCN1CCCC2(Cc3ccccc3CN(C(=O)Cc3ccccc3)C2)C1 (stereo not drawn) | -27.1%
COc1ccc(C(=O)N2CC(Oc3ccc4c(c3)OCO4)C2)cc1 | 10.5% [at 146 µM]
CN1CC(=O)N(C2CCCNC2)Cc2c(NCC3CCCCCC3)ncnc21 (stereo not drawn) | -11.2%
O=C1NC2(Cc3ccccc31)CN(C(=O)c1ccccc1)C2 | -8.74% [at 146 µM]
CN1CC(=O)N(C2CCNCC2)Cc2c1ncnc2N(C)Cc1ccc(F)cc1 | -13.5%
CN1CC(=O)N(C2CCCNCC2)Cc2c(NCC(C)(C)C)ncnc21 (stereo not drawn) | 12.5%
